Results taken from PubChem BioAssay (NCATS).
Several values for one entry are separate records, joined by “and”; a condition that tells them apart may be missing. Equal entries are not always repeated. Inconclusive results are not listed. Where a structure was tested more than once in an assay, its records may differ in their call. Activity calls are given as the source filed them. Unless noted, the call rests on the fitted dose curve; in most records, active means well fitted curve in the direction sought with a large enough effect; inconclusive means small, poorly fitted or top-dose-only effect, or another doubt; inactive means no such curve, though single readings can be large; an effect the other way counts as inactive or inconclusive.

Key:
[1] = molecular target: Chromobox protein homolog 1 (Homo sapiens) (UniProt P83916); assay: qHTS Validation Assay for Inhibitors of HP1-beta Chromodomain Interactions with Methylated Histone Tails (AID 488953); details: HP1-beta chromodomain / methylated histone peptide binding assay; series mostly up to 114 µM; further: nearly all actives have a fitted effect of over 50% in size; further: potency means the concentration at half of the fitted maximal effect
How it was run: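 AlphaScreen proximity readout: streptavidin donor and Ni-chelate acceptor beads, 10 ug/mL final, 30 min dark, RT. Complex of 50 nM HP1-beta and 50 nM b-H3(1-18)K9me3 formed 30 min, then compound-treated 30 min; PBS pH 7.4/0.01% Tween-20.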

[2] = molecular target: Transient receptor potential cation channel subfamily V member 1 (Homo sapiens) (UniProt Q8NER1); assay: HTS Assay for Compounds that Act as Enhancers of the Vanilloid Receptor 1 (AID 488979); details: TRPV1-expressing cells, enhancer of channel activity; series mostly up to 41.7 µM; further: 0% is about no effect
How it was run: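 Calcium influx kinetics via Fluo-8 (480/520 nm) in TRPV1-expressing cells, 2000/well cultured overnight at 35.5C. Compound-alone read 3 min (agonist phase), followed by EC20 capsaicin challenge for 2 min (enhancer phase).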

[3] = molecular target: Thyrotropin receptor (Homo sapiens) (UniProt P16473); assay: qHTS Assay for Antagonists of the Thyroid Stimulating Hormone Receptor (AID 488980); details: TSHR-expressing cells, cAMP antagonist read-out; series mostly up to 57.5 µM; further: 0% is about no effect
How it was run: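 Cells expressing human TSHR (HEK293) are dispensed in HBSS/HEPES containing 70 uM RO 20-1724, compound is added, then TSH at EC80 (4 nM final). Antibody in lysis buffer follows, 30 minutes at room temperature before HTRF detection.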

[4] = molecular target: D(1A) dopamine receptor (Homo sapiens) (UniProt P21728); assay: HTS Assay for Allosteric Agonists of the Human D1 Dopamine Receptor: Primary Screen for Agonists (AID 488981); details: Inducible HEK293 T-REx D1 cells, calcium-flux fluorescence, 180 s kinetic; series mostly up to 41.8 µM; further: 0% is about no effect
How it was run: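 Calcium flux in an inducible, force-coupled HEK293 Trex D1 line (overnight at 30 C): agonist mode is the 180 s kinetic read after compound; potentiator mode is the following 180 s read after dopamine at EC20.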

[5] = molecular target: D(1A) dopamine receptor (Homo sapiens) (UniProt P21728); assay: HTS Assay for Allosteric Agonists of the Human D1 Dopamine Receptor: Primary Screen for Antagonists (AID 488983); details: D1 receptor cell assay, antagonist mode, qHTS titration; series mostly up to 41.8 µM;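 further: calcium flux response to an EC80 dopamine challenge measured with no-wash dye; on the % scale 0 is the no-effect control and ±100 the full control effect; nearly all actives have a fitted effect of over 65% in size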
How it was run: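 Calcium flux readout, no-wash dye, inducible HEK293 T-REx D1 line (force-coupled). Compound added after 10 s baseline, 180 s kinetic read; then dopamine at EC80, further 180 s read.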

[6] = Validation screen for small molecules that induce genotoxicity in human embryonic kidney (HEK293T) cells expressing luciferase-tagged ELG1 (AID 493106); details: luminescence; series mostly up to 46.1 µM; further: 0% is about no effect
How it was run: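 qHTS format; 2,000 HEK293T ELG1-luc cells/well; 23 nL compound via pin tool; 16 hr, 37 °C/5% CO2; ONE-Glo, 30 min RT; luminescence read.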

[7] = molecular target: ATPase family AAA domain-containing protein 5 (Homo sapiens) (UniProt Q96QE3); assay: Validation screen for small molecules that inhibit ELG1-dependent DNA repair in human embryonic kidney (HEK293T) cells expressing luciferase-tagged ELG1 (AID 493107); details: HEK293T ELG1-luciferase level, luminescence, 5-fluorouridine co-treatment, 16 h; series mostly up to 46.1 µM;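 further: cells co-treated with the DNA-damaging agent 5-fluorouridine alongside compound; on the % scale 0 is the no-effect control and ±100 the full control effect; inhibitors lower the ELG1-luciferase luminescence signal; nearly all actives have a fitted effect of over 70% in size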
How it was run: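 ELG1-luciferase HEK293T reporter; 5-fluorouridine + compound/DMSO, 16 hr, 37 °C, 5% CO2; ONE-Glo 30 min RT; luminescence read, qHTS format.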

[8] = molecular target: Thyrotropin-releasing hormone receptor (Homo sapiens) (UniProt P34981); assay: qHTS for Small Molecule Agonists and Allosteric Enhancers of Human TRH Receptor: Validation Screen for Agonists (AID 493127;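 active means calcium activation more than 3 SD above the typical response in the agonist read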;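 further: intracellular calcium rise by fluo-8 fluorescence before TRH EC20 addition; 0% is about no effect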); details: TRH receptor agonist cell assay; at 2 µM; stronger effect = higher value
How it was run: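 Read-out: intracellular calcium release measured kinetically by FDSS (fluo-8, ex 480/em 530 nm), 1 reading/s after a 10-cycle baseline. TRHR cells, 2000/well, cultured 18 h at 33.5C, dye-loaded at room temp. Compound-evoked positive calcium signal flags agonists.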

[9] = Nrf2 qHTS screen for inhibitors: Validation (AID 493153; active means well fitted inhibition curve with a large enough effect in the main read-out, with a control signal flat, not every such curve was filed as active; further: potency means the concentration at half of the fitted maximal effect); details: A549 ARE-Fluc reporter, 18-24 h; Potency: luciferase luminescence; viability change: measured here: cytotoxicity max response; luciferase luminescence, at 46.1 µM (top of the series)
How it was run: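 Concentration-response test in A549 ARE_Fluc reporter cells (5% FBS OPTI-MEM), compound exposure 18-24 h at 37°C, 5% CO2. Cell viability measured first by CellTiter-Fluor fluorescence; ARE-driven luciferase luminescence then measured as Nrf2 activity.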

[10] = qHTS for Inhibitors of Cell Surface uPA Generation: Validation Assay (AID 493164); details: mouse cells, plasminogen activation; series mostly up to 38.3 µM;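 further: RAW 264.7 macrophage cells exposed to compound for 18 h; 0% is about no effect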
How it was run: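 Compounds are titrated over seven points (2.45 nM–38.3 uM final) onto pre-plated RAW 264.7 cells and incubated for 18 h. Retained intracellular ATP, measured with ATP-Lite, indicates blocked lethal factor entry.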

[11] = molecular target: Galactokinase (Homo sapiens) (UniProt P51570); assay: qHTS Validation Assay for Inhibitors of Human Galactokinase (GALK) (AID 493189); details: purified human GALK enzyme activity, qHTS 7-point titration; series mostly up to 57.5 µM; further: 0% is about no effect
How it was run: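 Compounds were pin-transferred into ATP buffer, then GALK-galactose mix was added (final 5 nM enzyme, 100 uM galactose, 35 uM ATP). After 1 h at room temperature, remaining ATP was measured luminescently.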

[12] = Validation screen for small molecules that induce DNA re-replication in SW480 colon adenocarcinoma cells (AID 504364); details: DNA re-replication phenotype (high-content imaging); series mostly up to 46.1 µM; further: potency means the concentration at half of the fitted maximal effect
How it was run: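 Read-out: total Hoechst intensity of nuclei by fluorescence scanning imager; hits raise the fraction of nuclei with elevated DNA content. Cells received compound for 48 hr at 37 C before a 40 min stain.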

[13] = molecular target: Peptidyl-prolyl cis-trans isomerase NIMA-interacting 1 (Homo sapiens) (UniProt Q13526); assay: qHTS Validation Assay to Find Inhibitors of Pin1 (AID 504536; active means well fitted inhibition curve with a large enough effect in the polarisation, with a control signal flat, not every such curve was filed as active; the % refers to the polarisation;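 further: 0% = full Pin1 enzyme wells and -100% = no-enzyme wells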); details: Pin1 fluorescence polarization peptide binding assay; series mostly up to 57.5 µM
How it was run: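 Fluorescence polarization competition: compounds (titration) displace HiFluor-488-labeled Pin1-1b peptide from Pin1 (0.3 uM final) in pH 7.5 HEPES buffer with DTT, 10 min at room temperature; %Activity normalized to no-enzyme wells, curves fitted.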

[14] = molecular target: Phosphoglycerate kinase, glycosomal (Trypanosoma brucei brucei) (UniProt P07378); assay: qHTS Validation Assay to Find Inhibitors of Phosphoglycerate Kinase (AID 504547); details: enzymatic PGK inhibition, coupled luminescence read-out; series mostly up to 57.5 µM;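 further: control wells lack PGK and mark full inhibition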
How it was run: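 Luminescence end-point (Kinase-Glo Plus, 10 min) after a 60 min room-temperature coupled reaction. GAPDH at 100nM final supplies 1,3-BPG to PGK. Buffer: 100mM TEA pH 7.6, 5mM MgCl2, 0.01% Tween-20. Wells lacking PGK served as controls.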

[15] = molecular target: phosphoglycerate mutase (Leishmania major) (UniProt Q4Q090); assay: qHTS Validation Assay to Find Inhibitors of Phosphoglycerate Mutase (AID 504548); details: biochemical enzyme activity; series mostly up to 57.5 µM;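 further: end-point luminescence from Kinase-GloPlus after the PGAM reaction; on the % scale 0 is the no-effect control and ±100 the full control effect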
How it was run: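 L. major PGAM (1.25nM final) was added to substrate buffer and pinned compound, incubated 45 minutes at room temperature, then Kinase-GloPlus added; luminescence read after 10 minutes. Buffer: 100 mM TEA pH 7.6, 5 mM MgCl2, 0.01% Tween-20.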

[16] = Inducers of the Endoplasmic Reticulum Stress Response (ERSR) in human glioma: Validation (AID 504836); details: human glioma cells, ER stress response reporter; series mostly up to 38.3 µM; further: 0% is about no effect
How it was run: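 ERSR induction read as luciferase luminescence (Bright-Glo, 10 min at room temperature) in stably transfected human U87-MG glioma cells exposed to compounds for 16 h, using GRP78 as sensor.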

[17] = molecular target: Ubiquitin carboxyl-terminal hydrolase 1 (Homo sapiens) (UniProt O94782); assay: Inhibitors of USP1/UAF1: Pilot qHTS (AID 504865); details: purified USP1/UAF1, Ub-rhodamine cleavage fluorescence; series mostly up to 114 µM; further: nearly all actives have a fitted effect of over 35% in size; further: potency means the concentration at half of the fitted maximal effect
How it was run: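 Kinetic fluorescence assay: 1nM USP1/UAF1, 15 min compound preincubation, then 150nM Ub-Rho; 480/540 nm.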

[18] = qHTS for Inhibitors of ATXN expression: Validation of Cytotoxic Assay (AID 588349); details: cytotoxicity counter-screen for ATXN expression inhibitors, cell viability; series mostly up to 57.1 µM; further: potency means the concentration at half of the fitted maximal effect
How it was run: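 Cytotoxicity counter-screen: HEK293 cells exposed to compound titrations, 72 hr, 37 degrees C. Read-out is intracellular ATP (CellTiter Glo luminescence) as a viability measure.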

[19] = molecular target: ATP-dependent 6-phosphofructokinase (Trypanosoma brucei brucei) (UniProt O15648); assay: qHTS Assay to Find Inhibitors of T. brucei phosphofructokinase: hit validation (AID 492961);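 further: luminescence reports ADP formed as PFK phosphorylates fructose-6-phosphate with ATP; on the % scale 0 is the no-effect control and ±100 the full control effect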; details: T. brucei PFK, ADP-Glo luminescence; series mostly up to 51.4 µM
How it was run: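 ADP-Glo luminescence read-out of ADP formed by 1.25 nM PFK from 0.1 mM ATP and 0.5 mM F6P (TEA pH 8.0, 45 min, RT). Compounds titrated; activity normalized to no-enzyme and full-enzyme controls.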

[20] = molecular target: DNA dC->dU-editing enzyme APOBEC-3G (Homo sapiens) (UniProt Q9HC16); assay: qHTS for inhibitors of Vif-A3G interactions: Validation (AID 588379); details: Vif-A3G protein interaction assay; series mostly up to 46.1 µM; further: 0% is about no effect
How it was run: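 Yellow fluorescence (Ex 488, Em 500-530) of Vif-coexpressing HeLa A3G-eYFP cells, scanned by Acumen cytometer, reports blocked A3G degradation. Cells plated at 700/well overnight at 37 deg C before compound addition, then a further overnight compound incubation at 37 deg C.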

Chain of Galactokinase (Homo sapiens) (P51570 whole entry, looked up): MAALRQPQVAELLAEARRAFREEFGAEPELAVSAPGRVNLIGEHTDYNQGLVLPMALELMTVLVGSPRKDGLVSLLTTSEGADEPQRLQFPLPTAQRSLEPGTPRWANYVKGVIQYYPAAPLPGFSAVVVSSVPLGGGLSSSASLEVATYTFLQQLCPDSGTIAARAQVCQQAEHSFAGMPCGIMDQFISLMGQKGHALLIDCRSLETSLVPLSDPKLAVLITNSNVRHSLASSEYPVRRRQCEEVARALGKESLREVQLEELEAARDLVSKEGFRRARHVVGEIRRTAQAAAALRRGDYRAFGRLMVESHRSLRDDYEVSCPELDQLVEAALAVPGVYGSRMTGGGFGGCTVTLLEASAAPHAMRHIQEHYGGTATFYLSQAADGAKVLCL
Chain of Phosphoglycerate kinase, glycosomal (Trypanosoma brucei brucei) (P07378 whole entry, looked up): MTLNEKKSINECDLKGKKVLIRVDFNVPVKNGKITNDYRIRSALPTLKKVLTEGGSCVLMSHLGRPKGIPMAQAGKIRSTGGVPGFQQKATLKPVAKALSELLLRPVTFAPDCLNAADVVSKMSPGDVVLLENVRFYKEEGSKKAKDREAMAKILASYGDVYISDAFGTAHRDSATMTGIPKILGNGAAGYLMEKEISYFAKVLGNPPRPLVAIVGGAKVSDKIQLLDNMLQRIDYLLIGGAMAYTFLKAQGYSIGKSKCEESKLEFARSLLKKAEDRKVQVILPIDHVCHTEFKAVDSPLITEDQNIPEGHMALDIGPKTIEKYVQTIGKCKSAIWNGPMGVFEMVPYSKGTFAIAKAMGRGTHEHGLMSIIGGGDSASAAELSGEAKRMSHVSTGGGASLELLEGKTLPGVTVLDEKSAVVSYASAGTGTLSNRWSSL
Chain of Chromobox protein homolog 1 (Homo sapiens) (P83916 whole entry, looked up): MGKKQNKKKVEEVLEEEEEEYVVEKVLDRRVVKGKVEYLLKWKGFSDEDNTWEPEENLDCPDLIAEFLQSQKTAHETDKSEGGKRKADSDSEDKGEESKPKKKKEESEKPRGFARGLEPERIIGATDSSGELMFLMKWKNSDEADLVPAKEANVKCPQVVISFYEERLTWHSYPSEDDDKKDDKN
Chain of phosphoglycerate mutase (Leishmania major) (Q4Q090 1-553): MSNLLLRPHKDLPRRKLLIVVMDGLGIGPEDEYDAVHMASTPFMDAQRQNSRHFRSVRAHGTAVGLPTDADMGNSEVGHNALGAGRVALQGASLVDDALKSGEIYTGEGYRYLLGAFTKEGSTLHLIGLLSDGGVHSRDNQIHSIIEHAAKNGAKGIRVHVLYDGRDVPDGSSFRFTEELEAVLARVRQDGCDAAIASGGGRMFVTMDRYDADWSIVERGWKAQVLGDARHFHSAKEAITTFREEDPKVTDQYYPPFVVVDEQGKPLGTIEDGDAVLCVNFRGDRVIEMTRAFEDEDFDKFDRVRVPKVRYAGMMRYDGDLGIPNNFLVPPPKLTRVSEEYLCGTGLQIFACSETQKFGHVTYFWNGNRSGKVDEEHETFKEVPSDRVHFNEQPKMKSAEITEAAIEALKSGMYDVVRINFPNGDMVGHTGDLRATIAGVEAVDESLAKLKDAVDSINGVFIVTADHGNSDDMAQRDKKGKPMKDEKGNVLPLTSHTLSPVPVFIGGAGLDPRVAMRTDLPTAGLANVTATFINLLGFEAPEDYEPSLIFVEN
Chain of Transient receptor potential cation channel subfamily V member 1 (Homo sapiens) (Q8NER1 whole entry, looked up): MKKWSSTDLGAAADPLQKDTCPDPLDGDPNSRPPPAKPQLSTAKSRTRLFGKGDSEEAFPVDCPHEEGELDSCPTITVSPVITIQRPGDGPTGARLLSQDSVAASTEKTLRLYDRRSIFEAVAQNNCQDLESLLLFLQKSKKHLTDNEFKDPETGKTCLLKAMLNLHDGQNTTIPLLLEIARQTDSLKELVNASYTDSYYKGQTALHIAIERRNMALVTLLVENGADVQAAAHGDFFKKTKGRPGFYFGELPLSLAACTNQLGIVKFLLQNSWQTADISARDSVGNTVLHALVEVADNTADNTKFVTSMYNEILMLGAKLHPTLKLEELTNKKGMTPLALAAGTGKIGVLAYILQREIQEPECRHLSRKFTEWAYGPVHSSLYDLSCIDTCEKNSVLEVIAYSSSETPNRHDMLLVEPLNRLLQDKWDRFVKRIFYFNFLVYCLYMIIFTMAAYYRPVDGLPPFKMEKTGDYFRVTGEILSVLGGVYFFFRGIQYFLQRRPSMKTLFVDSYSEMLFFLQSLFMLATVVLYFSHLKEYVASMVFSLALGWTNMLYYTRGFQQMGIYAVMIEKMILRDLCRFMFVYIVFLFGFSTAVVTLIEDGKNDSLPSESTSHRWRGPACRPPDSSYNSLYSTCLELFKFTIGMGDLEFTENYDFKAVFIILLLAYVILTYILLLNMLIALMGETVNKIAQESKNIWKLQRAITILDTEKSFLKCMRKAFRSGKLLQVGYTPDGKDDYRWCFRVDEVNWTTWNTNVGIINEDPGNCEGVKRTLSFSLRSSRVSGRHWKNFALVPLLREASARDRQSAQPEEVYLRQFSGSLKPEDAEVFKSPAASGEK
Chain of Thyrotropin-releasing hormone receptor (Homo sapiens) (P34981 whole entry, looked up): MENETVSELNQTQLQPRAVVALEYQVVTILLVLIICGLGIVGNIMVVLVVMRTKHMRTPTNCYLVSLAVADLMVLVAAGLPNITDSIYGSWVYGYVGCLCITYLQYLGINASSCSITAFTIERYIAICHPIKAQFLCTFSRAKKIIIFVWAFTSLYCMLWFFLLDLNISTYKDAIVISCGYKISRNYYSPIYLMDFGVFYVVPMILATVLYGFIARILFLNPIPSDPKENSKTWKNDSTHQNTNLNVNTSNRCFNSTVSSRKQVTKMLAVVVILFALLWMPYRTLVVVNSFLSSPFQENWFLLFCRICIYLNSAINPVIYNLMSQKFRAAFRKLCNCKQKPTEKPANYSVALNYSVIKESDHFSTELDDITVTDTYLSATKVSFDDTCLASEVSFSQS
Chain of ATPase family AAA domain-containing protein 5 (Homo sapiens) (Q96QE3 whole entry, looked up, the tested form may be a part): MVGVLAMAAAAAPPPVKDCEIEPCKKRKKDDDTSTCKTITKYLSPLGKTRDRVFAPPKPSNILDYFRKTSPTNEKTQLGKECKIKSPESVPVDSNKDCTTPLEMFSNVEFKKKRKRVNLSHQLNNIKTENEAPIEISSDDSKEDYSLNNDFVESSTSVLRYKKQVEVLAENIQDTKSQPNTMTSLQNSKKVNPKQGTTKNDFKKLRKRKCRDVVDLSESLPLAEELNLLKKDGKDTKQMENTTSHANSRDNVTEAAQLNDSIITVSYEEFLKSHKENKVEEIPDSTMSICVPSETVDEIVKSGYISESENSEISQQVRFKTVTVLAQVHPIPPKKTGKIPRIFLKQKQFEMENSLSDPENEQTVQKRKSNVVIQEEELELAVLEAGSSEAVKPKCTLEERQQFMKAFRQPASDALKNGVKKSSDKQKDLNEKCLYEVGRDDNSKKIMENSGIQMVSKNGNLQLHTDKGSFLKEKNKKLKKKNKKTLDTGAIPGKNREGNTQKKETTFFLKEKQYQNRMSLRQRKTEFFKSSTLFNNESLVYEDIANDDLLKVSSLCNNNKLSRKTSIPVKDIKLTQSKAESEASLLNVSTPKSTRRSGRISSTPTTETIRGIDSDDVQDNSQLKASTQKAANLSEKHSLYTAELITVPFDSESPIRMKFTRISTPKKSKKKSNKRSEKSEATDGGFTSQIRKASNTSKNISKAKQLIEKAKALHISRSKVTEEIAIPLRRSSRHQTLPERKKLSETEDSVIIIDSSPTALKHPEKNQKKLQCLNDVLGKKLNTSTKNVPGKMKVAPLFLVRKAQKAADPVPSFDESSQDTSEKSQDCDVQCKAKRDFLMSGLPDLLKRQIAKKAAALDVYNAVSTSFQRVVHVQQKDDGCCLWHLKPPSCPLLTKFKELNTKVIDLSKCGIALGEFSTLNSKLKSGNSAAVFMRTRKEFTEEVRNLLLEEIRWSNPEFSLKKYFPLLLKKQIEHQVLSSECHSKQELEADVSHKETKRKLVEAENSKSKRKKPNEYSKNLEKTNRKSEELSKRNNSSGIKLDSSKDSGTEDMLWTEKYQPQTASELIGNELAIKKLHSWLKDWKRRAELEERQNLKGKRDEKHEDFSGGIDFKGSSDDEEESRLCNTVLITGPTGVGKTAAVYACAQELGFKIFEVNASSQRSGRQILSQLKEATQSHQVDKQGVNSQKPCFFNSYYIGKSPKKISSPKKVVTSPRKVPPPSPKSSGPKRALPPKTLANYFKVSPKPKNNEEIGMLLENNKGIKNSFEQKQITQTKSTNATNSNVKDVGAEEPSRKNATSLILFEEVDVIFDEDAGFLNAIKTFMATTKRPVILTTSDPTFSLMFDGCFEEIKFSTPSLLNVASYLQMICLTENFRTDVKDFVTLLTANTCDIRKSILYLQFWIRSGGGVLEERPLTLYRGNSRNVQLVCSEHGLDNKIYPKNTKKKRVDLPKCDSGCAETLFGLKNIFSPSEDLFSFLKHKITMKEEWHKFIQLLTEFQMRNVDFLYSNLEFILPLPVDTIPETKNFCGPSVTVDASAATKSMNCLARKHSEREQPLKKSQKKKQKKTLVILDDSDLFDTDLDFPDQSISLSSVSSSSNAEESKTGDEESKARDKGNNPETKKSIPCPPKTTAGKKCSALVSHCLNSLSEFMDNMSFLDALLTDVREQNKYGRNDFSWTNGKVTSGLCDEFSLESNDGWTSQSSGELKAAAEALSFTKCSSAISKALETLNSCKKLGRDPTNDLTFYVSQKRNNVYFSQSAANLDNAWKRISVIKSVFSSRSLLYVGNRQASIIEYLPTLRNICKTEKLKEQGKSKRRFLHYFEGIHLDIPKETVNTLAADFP
Chain of Peptidyl-prolyl cis-trans isomerase NIMA-interacting 1 (Homo sapiens) (Q13526 whole entry, looked up): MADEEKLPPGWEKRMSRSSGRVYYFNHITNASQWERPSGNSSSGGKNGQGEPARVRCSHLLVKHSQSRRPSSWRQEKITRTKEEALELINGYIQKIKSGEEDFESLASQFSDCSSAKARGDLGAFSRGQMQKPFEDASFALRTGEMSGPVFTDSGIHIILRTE

CCCC(C)(COC(N)=O)COC(=O)NC(C)C (stereo not drawn)
inactive: outcome [2] | outcome [3] | Potency [4] | Potency [5] | Potency [6] | Potency [7] | activation [8] -0.188% | Potency [9] | outcome [10] | outcome [11] | Potency [12] | Potency [13] | Potency [14] | outcome [15] | outcome [16] | Potency [17] | Potency [18]
active: Potency [1] 0.006 µM
5.42%: viability change [9]

COc1ccc(Cc2nccc3cc(OC)c(OC)cc23)cc1OC
-7.85%: viability change [9]
inactive: outcome [2] | outcome [3] | activation [8] -0.312% | outcome [11] | Potency [12] | outcome [16]
inactive and 50.1 µM (active): Potency [17]
active: Potency [1] 0.006 µM | Potency [9] 7.31 µM

COc1ccccc1N1CCNCC1
inactive: Potency [1] | outcome [2] | outcome [3] | Potency [4] | outcome [19] | Potency [6] | Potency [7] | activation [8] -7.69% | Potency [9] | outcome [10] | outcome [11] | Potency [12] | Potency [13] | Potency [14] | outcome [15] | outcome [16] | Potency [17] | Potency [18]
10.4%: viability change [9]

CNCCC(Oc1ccc(C(F)(F)F)cc1)c1ccccc1 (stereo not drawn)
active: Potency [18] 28.2 µM
inactive: Potency [1] | outcome [16]

CCC1(C2=NCCN2)Cc2ccccc2O1 (stereo not drawn)
inactive: Potency [1] | outcome [2] | outcome [3] | Potency [4] | Potency [5] | Potency [6] | activation [8] 0.812% | Potency [9] | outcome [10] | outcome [11] | Potency [12] | Potency [13] | Potency [14] | outcome [15] | outcome [16] | Potency [17] | Potency [18]
1.87%: viability change [9]

C=C(C)[C@H]1Cc2c(ccc3c2O[C@@H]2COc4cc(OC)c(OC)cc4[C@@H]2C3=O)O1
inactive: outcome [2] | outcome [3] | Potency [4] | Potency [5] | Potency [6] | activation [8] 1.25% | outcome [10] | outcome [11] | Potency [13] | Potency [14] | outcome [15] | outcome [16] | outcome [20]
active: Potency [1] 35.5 µM | Potency [12] 0.92 µM

NCC(O)c1ccc(O)cc1 (stereo not drawn)
0.943%: viability change [9]
inactive: Potency [1] | outcome [2] | outcome [3] | Potency [4] | Potency [5] | Potency [6] | Potency [7] | activation [8] 0.812% | Potency [9] | outcome [10] | outcome [11] | Potency [12] | Potency [13] | Potency [14] | outcome [15] | outcome [16] | Potency [17] | Potency [18]
